# Measured values: PubChem BioAssay (EPA / NIEHS)
# Records with an inconclusive call do not appear. The source made the active and inactive calls. The calls were made as follows: active = hit-call score of the fitted dose curve at least 0.9, where 1 is the maximum; inconclusive = response in the unintended direction; inactive = score below 0.9.
# Key:
# [1] = target: rat Mineralocorticoid Receptor (MR), Nr3c2 (gene 25672) (UniProt P22199); assay: NVS_NR_rMR: NovaScreen (NVS) Nuclear Receptor Binding Assay for rat Mineralocorticoid Receptor (MR) (AID 2283355)
# Chain of rat Mineralocorticoid Receptor (MR), Nr3c2 (gene 25672) (P22199 whole entry, looked up): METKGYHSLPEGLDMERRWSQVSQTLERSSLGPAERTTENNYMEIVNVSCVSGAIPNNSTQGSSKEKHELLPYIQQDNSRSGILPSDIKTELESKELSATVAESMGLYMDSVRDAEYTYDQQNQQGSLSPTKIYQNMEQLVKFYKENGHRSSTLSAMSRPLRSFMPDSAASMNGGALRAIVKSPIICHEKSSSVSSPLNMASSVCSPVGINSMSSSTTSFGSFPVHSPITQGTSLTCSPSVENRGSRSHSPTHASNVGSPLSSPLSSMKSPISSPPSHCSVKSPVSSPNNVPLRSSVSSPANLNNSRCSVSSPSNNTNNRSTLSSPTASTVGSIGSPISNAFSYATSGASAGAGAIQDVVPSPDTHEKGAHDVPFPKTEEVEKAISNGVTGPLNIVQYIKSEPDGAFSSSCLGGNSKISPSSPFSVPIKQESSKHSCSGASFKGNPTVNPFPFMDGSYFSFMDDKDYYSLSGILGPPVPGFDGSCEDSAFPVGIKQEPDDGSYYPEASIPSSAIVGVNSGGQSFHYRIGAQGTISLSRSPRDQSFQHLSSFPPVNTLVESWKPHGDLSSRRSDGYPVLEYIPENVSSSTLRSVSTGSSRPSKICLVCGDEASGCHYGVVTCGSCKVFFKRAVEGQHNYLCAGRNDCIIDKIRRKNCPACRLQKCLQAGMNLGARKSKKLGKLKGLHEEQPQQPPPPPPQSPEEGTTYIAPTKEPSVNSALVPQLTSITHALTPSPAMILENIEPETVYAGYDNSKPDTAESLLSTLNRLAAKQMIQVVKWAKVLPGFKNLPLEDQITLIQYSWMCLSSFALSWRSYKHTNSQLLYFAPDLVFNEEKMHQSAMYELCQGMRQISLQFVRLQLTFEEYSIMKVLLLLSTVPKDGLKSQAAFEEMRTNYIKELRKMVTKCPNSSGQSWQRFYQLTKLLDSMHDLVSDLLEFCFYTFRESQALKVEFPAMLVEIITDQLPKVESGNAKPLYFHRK
# How it was run: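 Adrenalectomized rat brain supernatant was dosed with test chemical, then radioligand binding was measured by scintillation counting at 24 h. Initial testing ran in duplicate at 25 uM, followed by concentration series for actives.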
# [2] = target: Retinoic acid receptor alpha (Homo sapiens) (UniProt P10276); assay: NVS_NR_hRAR_Antagonist: NovaScreen (NVS) Nuclear Receptor Binding Assay for human Retinoic Acid Alpha Receptor Antagonism (RAR) (AID 2283358)
# Chain of Retinoic acid receptor alpha (Homo sapiens) (P10276 whole entry, looked up): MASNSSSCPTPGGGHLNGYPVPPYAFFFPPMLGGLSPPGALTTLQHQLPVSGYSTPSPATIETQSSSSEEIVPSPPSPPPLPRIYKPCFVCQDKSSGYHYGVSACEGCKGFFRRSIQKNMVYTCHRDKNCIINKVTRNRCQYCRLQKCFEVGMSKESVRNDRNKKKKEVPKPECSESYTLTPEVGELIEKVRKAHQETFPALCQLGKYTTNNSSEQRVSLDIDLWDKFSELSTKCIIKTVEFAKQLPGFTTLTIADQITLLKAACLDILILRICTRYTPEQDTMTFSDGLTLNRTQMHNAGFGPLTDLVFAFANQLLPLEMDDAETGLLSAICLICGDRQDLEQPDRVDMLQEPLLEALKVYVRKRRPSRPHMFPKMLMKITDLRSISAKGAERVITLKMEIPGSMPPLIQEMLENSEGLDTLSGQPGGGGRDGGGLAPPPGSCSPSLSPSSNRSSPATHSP
# How it was run: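 TR-FRET, cell-free, antagonist format; 2 h incubation after dosing; DMSO = baseline; signal loss fitted; 25 uM duplicate primary, then conc. series.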
# [3] = target: human Thyroid Receptor Alpha (TRa), THRA (gene 7067) (UniProt P10827); assay: NVS_NR_hTRa_Antagonist: NovaScreen (NVS) Nuclear Receptor Binding Assay for human Thyroid Receptor Alpha Antagonism (TRa) (AID 2283362);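 also: activity is loss of signal relative to DMSO baseline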
# Chain of human Thyroid Receptor Alpha (TRa), THRA (gene 7067) (P10827 whole entry, looked up): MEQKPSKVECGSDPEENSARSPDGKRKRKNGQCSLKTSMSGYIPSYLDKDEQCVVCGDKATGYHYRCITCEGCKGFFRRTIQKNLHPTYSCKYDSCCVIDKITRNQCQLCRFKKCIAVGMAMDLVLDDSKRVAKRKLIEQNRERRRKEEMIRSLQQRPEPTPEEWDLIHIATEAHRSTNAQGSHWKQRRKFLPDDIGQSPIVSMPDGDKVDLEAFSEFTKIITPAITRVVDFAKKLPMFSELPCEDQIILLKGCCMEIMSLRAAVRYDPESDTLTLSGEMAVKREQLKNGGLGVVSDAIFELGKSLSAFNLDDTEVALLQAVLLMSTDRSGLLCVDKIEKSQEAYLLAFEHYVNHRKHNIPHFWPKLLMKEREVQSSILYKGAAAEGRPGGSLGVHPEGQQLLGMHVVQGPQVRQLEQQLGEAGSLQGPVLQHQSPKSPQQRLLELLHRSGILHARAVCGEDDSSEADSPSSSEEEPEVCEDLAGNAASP
# How it was run: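 In this biochemical format, receptor protein is dosed with chemical and read after 1 hour via AlphaLISA. Decreases from the DMSO baseline indicate antagonist activity; screening used 25 uM in duplicate before concentration-response confirmation.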
# [4] = target: rat Androgen Receptor (AR), Ar (gene 24208) (UniProt P15207); assay: NVS_NR_rAR: NovaScreen (NVS) Nuclear Receptor Binding Assay for rat Androgen Receptor (AR) (AID 2283366)
# Chain of rat Androgen Receptor (AR), Ar (gene 24208) (P15207 whole entry, looked up): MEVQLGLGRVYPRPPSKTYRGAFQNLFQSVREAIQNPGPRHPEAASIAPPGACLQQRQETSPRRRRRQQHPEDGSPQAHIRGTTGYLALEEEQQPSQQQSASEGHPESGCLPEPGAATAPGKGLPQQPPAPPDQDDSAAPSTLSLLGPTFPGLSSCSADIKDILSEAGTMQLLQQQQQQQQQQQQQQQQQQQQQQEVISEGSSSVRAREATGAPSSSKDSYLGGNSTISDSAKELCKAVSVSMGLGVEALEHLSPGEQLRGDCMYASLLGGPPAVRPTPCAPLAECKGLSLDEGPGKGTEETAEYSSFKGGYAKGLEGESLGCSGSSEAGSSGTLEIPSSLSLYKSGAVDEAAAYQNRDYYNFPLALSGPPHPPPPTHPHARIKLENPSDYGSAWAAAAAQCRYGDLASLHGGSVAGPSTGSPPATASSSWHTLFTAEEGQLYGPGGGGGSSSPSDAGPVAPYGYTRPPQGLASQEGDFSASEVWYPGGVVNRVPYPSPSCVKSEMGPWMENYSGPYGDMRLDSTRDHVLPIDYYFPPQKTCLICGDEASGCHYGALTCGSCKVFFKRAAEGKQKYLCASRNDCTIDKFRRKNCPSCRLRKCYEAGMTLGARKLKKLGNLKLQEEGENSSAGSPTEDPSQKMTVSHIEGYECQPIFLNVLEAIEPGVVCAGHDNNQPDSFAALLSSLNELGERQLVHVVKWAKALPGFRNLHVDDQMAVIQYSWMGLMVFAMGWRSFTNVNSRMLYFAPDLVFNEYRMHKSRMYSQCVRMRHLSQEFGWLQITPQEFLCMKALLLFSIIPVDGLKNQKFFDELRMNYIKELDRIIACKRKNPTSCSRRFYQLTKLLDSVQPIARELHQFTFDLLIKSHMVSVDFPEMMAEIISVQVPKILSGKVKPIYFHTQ
# How it was run: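 Cell-free radioligand binding on extracts of prostate from testosterone-pretreated rats, read by filter-based scintillation counting 18 h after dosing. Loss of bound signal fitted positively versus DMSO; primary screen in duplicate at 25 uM, actives followed up in concentration series.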
# [5] = target: guinea pig Sigma Receptor, Non-selective Binding, SIGMAR1 (gene 100135589) (UniProt Q60492); assay: NVS_OR_gSIGMA_NonSelective: NovaScreen (NVS) Nuclear Receptor Binding Assay for guinea pig Sigma Receptor, Non-selective Binding (AID 2283367)
# Chain of guinea pig Sigma Receptor, Non-selective Binding, SIGMAR1 (gene 100135589) (Q60492 whole entry, looked up): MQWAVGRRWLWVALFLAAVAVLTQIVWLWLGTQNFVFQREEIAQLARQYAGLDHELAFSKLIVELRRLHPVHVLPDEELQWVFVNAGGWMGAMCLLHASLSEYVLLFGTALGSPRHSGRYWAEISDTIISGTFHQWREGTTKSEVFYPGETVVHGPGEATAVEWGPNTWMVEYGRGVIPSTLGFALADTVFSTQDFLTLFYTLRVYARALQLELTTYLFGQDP
# How it was run: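 gp brain membr., radioligand displacement, 1 h, filtration + scint. counting; DMSO = baseline; 25 uM x2 primary, conc.-response confirm.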
compound,measurement,setting,value
C#C[C@]1(O)CC[C@H]2[C@@H]3CCc4cc(OC)ccc4[C@H]3CC[C@@]21C,outcome,[1],inactive
CC(Cc1ccc(O)c(O)c1)C(C)Cc1ccc(O)c(O)c1 (stereo unspecified),AC50,[2],11.7 µM (active)
CCN(Cc1cccc(S(=O)(=O)O)c1)c1ccc(C(=C2C=CC(=[N+](CC)Cc3cccc(S(=O)(=O)O)c3)C=C2)c2ccc(O)cc2S(=O)(=O)[O-])cc1,AC50,[2],7.39 µM (active)
CCCCCCC(C)OC(=O)CCCCC(=O)OC(C)CCCCCC (stereo unspecified),outcome,[3],inactive
CC(=O)Nc1ccc(N=Nc2cc(C)ccc2O)cc1,AC50,[4],25 µM (active)
CCCCCCCCCCCCCCCC[N+](C)(C)Cc1ccccc1,AC50,[5],1.23 µM (active)
